Assay results taken from the supplement of paper PMC5641865, “A screen for kinase inhibitors identifies antimicrobial imidazopyridine aminofurazans as specific inhibitors of the Listeria monocytogenes PASTA kinase PrkA” (The Journal of Biological Chemistry, 2017).
± gives the standard deviation of the averaged measurements.

System: Listeria monocytogenes 10403S
Experiment: growth inhibition relative to ceftriaxone-alone control; higher = stronger potentiation of ceftriaxone growth inhibition
Details: 10 µM; ceftriaxone 1 ug/ml; 12 h
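Note: End-point A600 read in BHI broth at 37 °C with 2% DMSO, inhibition computed as (1 − OD with compound plus ceftriaxone ÷ OD with ceftriaxone only) × 100.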

Compound | growth inhibition
O=C(Nc1n[nH]c2cc(-c3ccc(F)cc3)ccc12)C1CC1 | -9.6 ± 16%
O=C(Nc1n[nH]c2cc(-c3ccccc3)ccc12)C1CC1 | 4.09 ± 0.32%
CC(=O)NCC(=O)N1[C@@H]2CC[C@H]1c1ccc(Nc3ncc(C(F)(F)F)c(NC4CCC4)n3)cc12 | 52 ± 46%
COc1cc(Nc2nccc(-c3cnn4ncccc34)n2)cc(OC)c1 | -13.8 ± 16%
CN(C)C/C=C/C(=O)Nc1cc2c(Nc3ccc(F)c(Cl)c3)ncnc2cc1O[C@H]1CCOC1 [Afatinib (BIBW2992)] | 45.41 ± 0.44%
COc1cccc(-n2cnc3c(N/N=C/c4ccncc4)ncnc32)c1 | -10.6 ± 15%
COc1ccc(-c2cc(-c3c[nH]nc3-c3ccccn3)ccn2)cc1 | 3.1 ± 4.7%
NS(=O)(=O)c1cccc(N/C=C2\C(=O)Nc3ccccc32)c1 | -6.18 ± 1%
O=C1NC(=O)/C(=C/c2ccc(-c3ccc(F)cc3O)o2)S1 | 70.7 ± 9.8%
NS(=O)(=O)c1ccc(N/C=C2\C(=O)Nc3ccc4ncsc4c32)cc1 | -2.62 ± 4.2%
Fc1ccc(-c2ncn(C3CCNCC3)c2-c2ccnc(Oc3ccccc3)n2)cc1 | -4.1 ± 5.5%
COc1cccc(-n2ncc3c(N/N=C/c4ccc(S(C)(=O)=O)cc4)ncnc32)c1 | -2.76 ± 9.3%
CCCN1CCCC(c2ccc(Nc3nc(Nc4cc(F)ccc4C(N)=O)c4cc[nH]c4n3)c(OC)c2)C1 (stereo not drawn) | 1.46 ± 6.2%
N#Cc1c(NC(=O)CN2CCOCC2)sc2c1CCCC2 | 9.96 ± 12%
Cc1ccc(C(=O)NC2CCCCC2)cc1-c1ccc(C(=O)NCC2CC2)cc1 | -1.78 ± 6.1%
COc1ccccc1Nc1ncc(-c2ccccc2)o1 | 1.22 ± 3.5%
C=CC(=O)Nc1cccc(Sc2nc(Nc3ccc(N4CCN(C)CC4)cc3)ncc2Cl)c1 | 94.1 ± 1.1%
O=C1NC(=O)C(c2cccc(Cl)c2)=C1Nc1ccc(O)c(Cl)c1 | -7.55 ± 15%
Fc1ccc(-c2ncn(C3CCNCC3)c2-c2ccnc(Oc3ccc(F)c(F)c3)n2)cc1 | 10.7 ± 16%

Compound | growth inhibition
CN1CCC(n2cnc(-c3ccc(F)cc3)c2-c2ccnc(Nc3ccccc3)n2)CC1 | -8.92 ± 3.6%
CC(C)(C)c1cc(NC(=O)Nc2ccc(-c3cn4c(n3)sc3cc(OCCN5CCOCC5)ccc34)cc2)no1 [Quizartinib (AC220)] | 35.5 ± 10%
Cn1cc(C2=C(c3ccc(Cl)cc3Cl)C(=O)NC2=O)c2ccccc21 | 19.5 ± 33%
Cc1cnc(Nc2ccc(OCCN3CCCC3)cc2)nc1Nc1cccc(S(=O)(=O)NC(C)(C)C)c1 | 39 ± 15%
c1ccc(-c2n[nH]cc2-c2ccnc(-c3ccc(OCCn4ccnc4)cc3)c2)nc1 | -3.25 ± 8%
O=C(Nc1cccc(Cl)c1)Nc1ncc(CCNc2ncnc3ccsc23)s1 | 94.4 ± 2%
CCNC(=O)O[C@H]1CN[C@H](C#Cc2cc3ncnc(Nc4ccc(OCc5cccc(F)c5)c(Cl)c4)c3s2)C1 | 27.1 ± 33%
CC(=O)Nc1nc(C)c(-c2ccc(Cl)c(S(=O)(=O)NCCO)c2)s1 | 29.5 ± 2%
Cc1ccc(C(=O)NC2CC2)cc1-c1ccc2[nH]ncc2c1 | 8.37 ± 0.62%
COc1cc2ncn(-c3cc(OCc4ccccc4S(C)(=O)=O)c(C#N)s3)c2cc1OC | 12.7 ± 3%
CCCNC(=O)Nc1ccc(Oc2ncnc3cc(OC)c(OC)cc23)cc1Cl | 12.7 ± 1.9%
Cc1cc(C(=O)NOCCO)c(Nc2ccc(I)cc2F)n(C)c1=O | 13.2 ± 5.6%
CS(=O)(=O)CCNCc1ccc(-c2ccc3ncnc(Nc4ccc(OCc5cccc(F)c5)c(Cl)c4)c3c2)o1 [Lapatinib Ditosylate (Tykerb)] | 42 ± 16%
Nc1nccc(Oc2ccc(NC(=O)c3c[nH]cc(-c4ccc(F)cc4)c3=O)cc2F)c1Cl | 1.11 ± 36%
CCS(=O)(=O)c1ccc(OC)c(Nc2ncc(-c3cccc(-c4ccccc4F)c3)o2)c1 | 2.03 ± 2.4%
COc1cc(N2CCC(N3CCN(C)CC3)CC2)ccc1Nc1ncc(Cl)c(Nc2ccccc2S(=O)(=O)C(C)C)n1 | 79.1 ± 24%
NC1(c2ccc(-c3nc4ccn5c(=O)[nH]nc5c4cc3-c3ccccc3)cc2)CCC1 | 86.41 ± 0.47%
O=C1NC(=O)/C(=C/c2ccc3nccc(-c4ccncc4)c3c2)S1 | 19.4 ± 3.5%
O=C1Nc2ccc(-c3cccnc3)cc2C1=Cc1cc(Br)c(O)c(Br)c1 | 22.1 ± 2.9%
